Source: PubChem BioAssay AID1847 (The Scripps Research Institute Molecular Screening Center, 2009)
Hit rate of the full screen: of about 2,300 compounds, about 1,100 (48%) were called active.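 Rule for the calls: active = inhibition above the mean inhibition of all tested sample wells plus 3 SD (cut at about 10% in these data); inactive = the rest.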 The set was probably picked from earlier hits. Only a sample is shown.

Target: Luciferin 4-monooxygenase (Photinus pyralis) (UniProt P08659)
Assay: native FLuc enzyme inhibition – biochemical, luminescence, triplicate, artefact control for HSP90 inhibitor project, confirmation (AID 1847);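 note: 0% = DMSO with luciferase and 100% = wells lacking luciferase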
Conditions: purified native firefly luciferase, at 5.9 µM, stronger effect = higher value

Luciferin 4-monooxygenase (Photinus pyralis), sequence (P08659 whole entry, looked up): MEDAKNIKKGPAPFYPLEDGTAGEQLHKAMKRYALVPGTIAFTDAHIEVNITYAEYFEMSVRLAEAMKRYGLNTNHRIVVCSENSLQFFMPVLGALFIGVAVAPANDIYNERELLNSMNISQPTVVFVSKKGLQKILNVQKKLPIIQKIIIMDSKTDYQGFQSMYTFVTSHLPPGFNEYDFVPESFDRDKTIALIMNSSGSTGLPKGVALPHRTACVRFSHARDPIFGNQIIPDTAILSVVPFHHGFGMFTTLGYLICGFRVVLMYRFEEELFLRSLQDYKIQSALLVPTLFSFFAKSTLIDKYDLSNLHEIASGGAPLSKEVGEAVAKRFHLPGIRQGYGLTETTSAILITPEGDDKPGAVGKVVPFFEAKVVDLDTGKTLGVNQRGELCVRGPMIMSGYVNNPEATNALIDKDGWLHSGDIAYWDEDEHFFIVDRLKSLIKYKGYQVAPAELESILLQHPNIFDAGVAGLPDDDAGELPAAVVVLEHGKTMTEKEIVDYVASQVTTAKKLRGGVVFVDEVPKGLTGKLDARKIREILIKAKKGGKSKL

Structure (SMILES)	inhibition
O=c1c2ccccc2nc(/C=C/c2ccco2)n1-c1ccccc1O	4.47% (inactive)
COc1cccc(-c2nc3ccc(N4CCN(C)CC4)cc3[nH]2)c1	38.9% (active)
